About 83,000 compounds went through this panel and 20% of them were active in at least one assay; those are over-represented in the sample as a whole.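 Activity criterion: percent growth below 10, measured after cells in 96-well plates were exposed to a single compound concentration for 48 hours.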 Activity calls are given as the source filed them.
Experiments:
Experiment in all cases: NCI-60 one-dose screen, 48 h (100 = growth as untreated, 0 = no growth, -100 = all killed)
Conditions in all cases: 10 µM unless noted
NCI-H23 lung = system: NCI-H23 lung
NCI-H226 lung = system: NCI-H226 lung
NCI-H322M lung = system: NCI-H322M lung
HOP-62 NSCLC = system: HOP-62 NSCLC
NCI-H460 lung = system: NCI-H460 lung
HOP-92 NSCLC = system: HOP-92 NSCLC
NCI-H522 lung = system: NCI-H522 lung
A549/ATCC NSCLC = system: A549/ATCC NSCLC
786-0 renal = system: 786-0 renal
COLO 205 colon = system: COLO 205 colon
DU-145 prostate = system: DU-145 prostate
MALME-3M melanoma = system: MALME-3M melanoma
MDA-MB-231 breast = system: MDA-MB-231 breast
RXF 393 renal = system: RXF 393 renal
SF-268 CNS = system: SF-268 CNS
SF-295 CNS = system: SF-295 CNS
SF-539 CNS = system: SF-539 CNS
UACC-257 melanoma = system: UACC-257 melanoma
M14 melanoma = system: M14 melanoma

Measured: growth

CC[C@]12C=CCN3CC[C@@]4(c5cc(NC(=O)CCC(=O)O[C@H]6CC[C@H]7[C@@H]8CCC9=CC(=O)CC[C@@H]9[C@H]8CC[C@]67C)c(OC)cc5N(C)[C@H]4[C@@](O)(C(=O)OC)[C@@H]1OC(C)=O)[C@@H]32
inactive: NCI-H23 lung 90.7% | NCI-H226 lung 86.5% | NCI-H322M lung 91.1% | HOP-62 NSCLC 89.3% | NCI-H460 lung 77.4% | HOP-92 NSCLC 64.6% | NCI-H522 lung 69.9% | A549/ATCC NSCLC 74.3% | 786-0 renal 86% | COLO 205 colon 89.8% | DU-145 prostate 82.2% | MALME-3M melanoma 98.9% | MDA-MB-231 breast 68.5% | RXF 393 renal 82.7% | SF-268 CNS 74.4% | SF-295 CNS 86.3% | SF-539 CNS 94.8% | UACC-257 melanoma 76.2% | M14 melanoma 77.1%

CCCCN1C=CCN(CCCC)C1
inactive: NCI-H23 lung 65.4% | NCI-H226 lung 82.9% | NCI-H322M lung 75% | HOP-62 NSCLC 84.1% | NCI-H460 lung 50.1% | HOP-92 NSCLC 50.2% | NCI-H522 lung 47.7% | A549/ATCC NSCLC 66.7% | 786-0 renal 73.9% | COLO 205 colon 30.4% | DU-145 prostate 71.8% | MDA-MB-231 breast 75.2% | RXF 393 renal 113% | SF-268 CNS 58% | SF-295 CNS 55.6% | SF-539 CNS 78.6% | UACC-257 melanoma 10.8% | M14 melanoma 46%
active: MALME-3M melanoma -22.1%

N#CC1=C(N)Oc2c(ccc3ccccc23)C1c1ccccc1Cl (configuration not stated)
active: NCI-H460 lung 5.27% | NCI-H522 lung -7.02% | COLO 205 colon -1.64% | MDA-MB-231 breast 9.2% | SF-295 CNS 8.26% | SF-539 CNS -13.5%
inactive: NCI-H23 lung 30.9% | NCI-H226 lung 69.3% | NCI-H322M lung 54.7% | HOP-62 NSCLC 49.9% | HOP-92 NSCLC 80.6% | A549/ATCC NSCLC 22.4% | 786-0 renal 27.7% | DU-145 prostate 17.1% | MALME-3M melanoma 52% | RXF 393 renal 17.9% | SF-268 CNS 51% | UACC-257 melanoma 60.1% | M14 melanoma 12.5%

CCNc1nc2cc(Nc3ccnc4cc(Cl)ccc34)ccc2o1
inactive: NCI-H23 lung 66.9% | NCI-H226 lung 79.6% | NCI-H322M lung 92.9% | HOP-62 NSCLC 75% | NCI-H460 lung 58% | HOP-92 NSCLC 56.8% | NCI-H522 lung 61.9% | A549/ATCC NSCLC 67.7% | 786-0 renal 81.7% | COLO 205 colon 72.2% | DU-145 prostate 86.2% | MALME-3M melanoma 91.7% | MDA-MB-231 breast 64.3% | RXF 393 renal 66.5% | SF-268 CNS 81.1% | SF-295 CNS 55.2% | SF-539 CNS 65.9% | UACC-257 melanoma 83.5% | M14 melanoma 61%

Cc1nn(-c2ccccc2)c(Cl)c1/C=N\N=c1/sc2ccccc2n1C
inactive: NCI-H23 lung 100% | NCI-H226 lung 105% | NCI-H322M lung 97.5% | HOP-62 NSCLC 93.1% | NCI-H460 lung 107% | HOP-92 NSCLC 84.5% | NCI-H522 lung 97.7% | A549/ATCC NSCLC 85.1% | 786-0 renal 92.6% | COLO 205 colon 109% | DU-145 prostate 108% | MALME-3M melanoma 112% | MDA-MB-231 breast 93.2% | RXF 393 renal 109% | SF-268 CNS 101% | SF-295 CNS 109% | SF-539 CNS 97.5% | UACC-257 melanoma 97.1% | M14 melanoma 99.8%

Cn1cc(-c2csc(-c3c[nH]c4ccccc34)n2)c2ccnc(Cl)c21
inactive: NCI-H23 lung 86.9% | NCI-H226 lung 60.5% | NCI-H322M lung 88.9% | HOP-62 NSCLC 119% | NCI-H460 lung 74.2% | HOP-92 NSCLC 64% | NCI-H522 lung 52.5% | A549/ATCC NSCLC 59% | 786-0 renal 59.1% | COLO 205 colon 46.7% | DU-145 prostate 47.2% | MALME-3M melanoma 139% | MDA-MB-231 breast 70.1% | RXF 393 renal 43.5% | SF-268 CNS 102% | SF-295 CNS 93.2% | SF-539 CNS 56.2% | UACC-257 melanoma 32.2% | M14 melanoma 43.3%

OCc1cnccc1NCCCOc1ccccc1
inactive: NCI-H23 lung 97.7% | NCI-H226 lung 92.9% | NCI-H322M lung 100% | HOP-62 NSCLC 99.9% | NCI-H460 lung 106% | HOP-92 NSCLC 90.5% | NCI-H522 lung 100% | A549/ATCC NSCLC 93.2% | 786-0 renal 101% | COLO 205 colon 123% | DU-145 prostate 104% | MALME-3M melanoma 104% | MDA-MB-231 breast 88.6% | RXF 393 renal 104% | SF-268 CNS 101% | SF-295 CNS 104% | SF-539 CNS 102% | UACC-257 melanoma 100% | M14 melanoma 109%

CN1C(N2CCN(S(=O)(=O)c3ccccc3)CC2)=NS(=O)(=O)c2ccccc21
active: RXF 393 renal -6.07%
inactive: NCI-H23 lung 98.2% | NCI-H226 lung 112% | NCI-H322M lung 82.6% | HOP-62 NSCLC 89% | NCI-H460 lung 103% | HOP-92 NSCLC 86.8% | NCI-H522 lung 80.2% | A549/ATCC NSCLC 69.7% | 786-0 renal 99.5% | COLO 205 colon 109% | DU-145 prostate 139% | MALME-3M melanoma 103% | MDA-MB-231 breast 104% | SF-268 CNS 101% | SF-295 CNS 39.9% | SF-539 CNS 111% | UACC-257 melanoma 61.5% | M14 melanoma 99.8%

O=C1/C=C/[C@@H](O)[C@@H]2C[C@@H](O)C[C@H]2/C=C/CCC[C@H](CCc2cccc3ccccc23)O1
inactive: NCI-H322M lung 25.2% | HOP-62 NSCLC 21.8% | NCI-H460 lung 12.2% | HOP-92 NSCLC 46.5% | A549/ATCC NSCLC 19.3% | DU-145 prostate 19% | SF-268 CNS 16.6% | SF-539 CNS 21.7% | UACC-257 melanoma 26.1%
active: NCI-H23 lung -36% | NCI-H226 lung -62% | NCI-H522 lung -25.8% | 786-0 renal -44.7% | COLO 205 colon -91.9% | MALME-3M melanoma -17.7% | MDA-MB-231 breast -41.2% | RXF 393 renal -30.9% | SF-295 CNS 7.76% | M14 melanoma 5.14%

Oc1ccc(C2c3ccccc3Oc3ccccc32)c2cccnc12
inactive: NCI-H23 lung 30.3% | NCI-H322M lung 24.3% | HOP-62 NSCLC 19.8% | HOP-92 NSCLC 43.1% | NCI-H522 lung 25% | A549/ATCC NSCLC 12.2% | COLO 205 colon 34.8% | DU-145 prostate 31.2% | MALME-3M melanoma 10.2% | MDA-MB-231 breast 30.2% | SF-268 CNS 20.2% | SF-295 CNS 13% | SF-539 CNS 10.4%
active: NCI-H226 lung 4.5% | NCI-H460 lung 2.23% | 786-0 renal -18.4% | RXF 393 renal 5.91% | UACC-257 melanoma 3.42% | M14 melanoma -24.5%

N#Cc1c(-c2ccccc2)nc2c(c(-c3ccccc3)nn2-c2ccccc2)c1-c1ccc(O)cc1
active: NCI-H460 lung 9.14% | NCI-H522 lung 0.943% | 786-0 renal 3.44% | RXF 393 renal -17.6% | SF-295 CNS -43.1%
inactive: NCI-H23 lung 44.1% | NCI-H226 lung 54% | NCI-H322M lung 66.9% | HOP-62 NSCLC 25.3% | HOP-92 NSCLC 50.1% | A549/ATCC NSCLC 41.4% | COLO 205 colon 41.9% | DU-145 prostate 49.4% | MALME-3M melanoma 43.8% | MDA-MB-231 breast 23.8% | SF-268 CNS 55.5% | SF-539 CNS 23.3% | UACC-257 melanoma 71.3% | M14 melanoma 56.4%

COc1ccc(C(=O)c2nc3ccccc3n2CC(=O)c2ccc(Cl)cc2)cc1
active: NCI-H522 lung -22.3% | M14 melanoma 7.42%
inactive: NCI-H23 lung 30.9% | NCI-H226 lung 37.5% | NCI-H322M lung 84.8% | HOP-62 NSCLC 42.4% | NCI-H460 lung 68.7% | HOP-92 NSCLC 54.4% | A549/ATCC NSCLC 81.4% | 786-0 renal 34.7% | COLO 205 colon 111% | DU-145 prostate 35.2% | MALME-3M melanoma 46% | MDA-MB-231 breast 35.6% | RXF 393 renal 27.8% | SF-268 CNS 41.7% | SF-295 CNS 10.2% | SF-539 CNS 16.4% | UACC-257 melanoma 37.4%

Cc1cccc(C)c1N=c1oc2ccc(Cl)cc2nc1-c1ccccc1O
inactive: NCI-H23 lung 78.6% | NCI-H226 lung 88.1% | NCI-H322M lung 88.6% | HOP-62 NSCLC 112% | NCI-H460 lung 97.2% | HOP-92 NSCLC 55.9% | NCI-H522 lung 82.9% | A549/ATCC NSCLC 96.7% | 786-0 renal 90% | COLO 205 colon 89.7% | DU-145 prostate 120% | MALME-3M melanoma 105% | MDA-MB-231 breast 83.6% | RXF 393 renal 90.9% | SF-268 CNS 92.1% | SF-295 CNS 106% | SF-539 CNS 99.5% | UACC-257 melanoma 90.8% | M14 melanoma 80.5%
